PKA-R1A act: activates the PKA-R1A holoenzyme complex. PKA-R1A dissociation, Cy5-IP20 fluorescence polarization; scaled: DMSO 0%, 113 µM cGMP 100%. activation, % at 11.4 µM. actives 0.083% (n = 340,000). AID 504707;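 active = percent activation above the mean of all tested compounds plus 3 SD, cut at about 19% in these data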;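 note: higher means more PKAc released from R1A so a rise in polarization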
HDAC3 inhib: inhibitors of human histone deacetylase 3. actives 0.15% (n = 320,000). inhibition, % at 8.3 µM. recombinant HDAC3, fluorogenic peptide/trypsin coupled, fluorescence; in the data active = inhibition above about 26%, passing the limit was not always enough; inconclusive = no clear call, values can overlap the other calls
Target sequence (O15379 whole entry, looked up): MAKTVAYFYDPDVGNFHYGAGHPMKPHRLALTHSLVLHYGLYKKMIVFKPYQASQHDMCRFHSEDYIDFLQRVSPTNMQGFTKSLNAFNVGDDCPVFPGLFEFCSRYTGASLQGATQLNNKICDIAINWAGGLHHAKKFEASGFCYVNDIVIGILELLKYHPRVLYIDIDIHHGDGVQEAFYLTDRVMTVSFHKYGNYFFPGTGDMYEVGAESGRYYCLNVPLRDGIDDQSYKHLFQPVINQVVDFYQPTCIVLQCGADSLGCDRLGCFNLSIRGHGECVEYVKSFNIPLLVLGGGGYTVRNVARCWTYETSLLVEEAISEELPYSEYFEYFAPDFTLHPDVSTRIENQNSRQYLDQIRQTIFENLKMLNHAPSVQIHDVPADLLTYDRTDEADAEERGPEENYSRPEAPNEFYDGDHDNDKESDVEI
PKA-R2B activ: activates the human PKA-R2B holoenzyme complex; actives 0.079% (n = 340,000); PKA-R2B holoenzyme dissociation, Cy5-IP20 fluorescence polarization; R2B truncated from residue 108, S112A mutant; 0% DMSO only, 100% 113 µM cGMP; activation, % at 11.4 µM; P22694+P31323;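 active = activation above a cutoff set at the mean over all compounds plus 3 SD, cut at about 18% in these data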;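 note: higher means more holoenzyme dissociation and a rise in polarization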
Rtt109 Vps75: blocks Candida albicans Rtt109/Vps75 acetyltransferase activity; actives 0.16% (n = 330,000); inhibition, % at 34.9 µM; purified Rtt109/Vps75, ThioGlo CoA-SH fluorescence, 4 h;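 active = inhibition of at least 50% in every replicate; inconclusive = best replicate reaches 50% inhibition but some replicates fall short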
The depositor's hits bear a star. The list is not random: actives were taken first. Their share in the collection is about 0.43%.

`Cc1cc(O)c(Sc2ncn[nH]2)cc1NS(=O)(=O)c1ccc(Cl)cc1` gave PKA-R1A act 0.9, HDAC3 inhib 6.4, PKA-R2B activ 0.2 and Rtt109 Vps75 7.3.
Screening CC1CCC(C(C)C)C(OCC(O)CNC(C)c2ccccc2)C1 (stereo not drawn) returned PKA-R1A act -1.3, HDAC3 inhib 1.7, PKA-R2B activ -5.6 and Rtt109 Vps75 15.0.
For CCOc1ccc(NC(=O)NC(C)c2ccc3c(c2)OCO3)cc1 (stereo not drawn) the results were PKA-R1A act 2.2, HDAC3 inhib -1.0, PKA-R2B activ -8.2 and Rtt109 Vps75 -4.5.
Screening O=C(NCc1ccco1)c1ccc(CS(=O)Cc2ccc(Cl)cc2)o1 (stereo not drawn) returned PKA-R1A act -1.1, HDAC3 inhib 6.7, PKA-R2B activ 7.0 and Rtt109 Vps75 -5.4.
`O=C(Nc1ccn(CCCNCc2ccc3c(c2)OCO3)c(=O)n1)OCc1ccccc1` gave PKA-R1A act -7.1, PKA-R2B activ 5.5 and Rtt109 Vps75 5.7.
For O=Cc1ccc(OCC(=O)Nc2ccccc2C(F)(F)F)cc1 the results were PKA-R1A act -9.9, HDAC3 inhib 3.7, PKA-R2B activ -1.0 and Rtt109 Vps75 5.4.
CCn1ncc(-c2cc(C(=O)O)no2)c1C was read as HDAC3 inhib 47.2* and Rtt109 Vps75 -1.6.
Cc1cc(OC(=O)c2ccccc2)n(CCC#N)n1 was read as PKA-R1A act -1.5, HDAC3 inhib 87.5*, PKA-R2B activ -12.2 and Rtt109 Vps75 16.8.
For O=S(=O)(Nc1cc(Sc2ncn[nH]2)c(O)c2ccccc12)c1ccccc1 the results were Rtt109 Vps75 active.
COc1ccc(CC(NC(C)=O)C(=O)NC2CCN(c3nc(C)cc(C)c3C#N)CC2)cc1 (stereo not drawn) was read as PKA-R1A act -3.6, HDAC3 inhib -8.7, PKA-R2B activ 0.1 and Rtt109 Vps75 52.7*.
For CN(C(=O)CCc1nc(-c2ccccc2F)no1)c1ccccc1 the results were PKA-R1A act -4.0, HDAC3 inhib 1.0, PKA-R2B activ -17.1 and Rtt109 Vps75 54.8*.
`COc1ccc(CCNC(=S)Nc2ccc(S(=O)(=O)Nc3ncccn3)cc2)cc1OC` gave PKA-R1A act -9.7, HDAC3 inhib 2.4, PKA-R2B activ 7.1 and Rtt109 Vps75 -2.4.
For CCOC(=O)C(C(=O)Nc1ccccc1C)C1CCCCC1 (stereo not drawn) the results were PKA-R1A act -3.0, HDAC3 inhib 1.5, PKA-R2B activ -7.2 and Rtt109 Vps75 -6.5.
For CCc1sc(C(=O)Nc2ncccc2C)cc1C the results were PKA-R1A act -4.5, HDAC3 inhib 4.9, PKA-R2B activ -8.6 and Rtt109 Vps75 -1.0.
`COc1cc(/C=N\NC(=O)OC(C)(C)C)ccc1OC(=O)c1ccco1` gave HDAC3 inhib 2.0 and Rtt109 Vps75 9.4.
`CCC(/C=C1\Sc2ccc(OC)cc2N1CCO)=C\c1sc2ccc(OC)cc2[n+]1CCO` gave PKA-R1A act 4.5, HDAC3 inhib inconclusive, PKA-R2B activ -20.7 and Rtt109 Vps75 114.3*.
CCOC(=O)C1CCN(Cc2c(O)ccc3ccccc23)CC1 was read as PKA-R1A act -12.9, HDAC3 inhib 0.7, PKA-R2B activ -12.1 and Rtt109 Vps75 0.5.
CC(=O)N1CCN(c2ncnc3ccccc23)CC1 was read as PKA-R1A act -1.8, HDAC3 inhib -4.8, PKA-R2B activ -2.2 and Rtt109 Vps75 57.6*.
CN(C(=O)c1cncc(Br)c1)C1C2CC3CC(C2)CC1C3 (stereo not drawn) was read as PKA-R1A act -6.5, HDAC3 inhib 1.1, PKA-R2B activ -4.2 and Rtt109 Vps75 59.2*.
Screening CN(C(=O)COC(=O)c1cncc(Br)c1)C1CCCCC1 returned PKA-R1A act -7.0, HDAC3 inhib 3.6, PKA-R2B activ 1.0 and Rtt109 Vps75 12.5.
CCN(CC)c1ccc(N=Cc2cc(Br)ccc2O)cc1 was read as PKA-R1A act -37.6, HDAC3 inhib -7.5, PKA-R2B activ -32.0 and Rtt109 Vps75 58.6*.
`COc1ccccc1NC(=O)c1ccc2c(c1)C(=O)N(Cc1ccco1)C2=O` gave PKA-R1A act 9.0, HDAC3 inhib 2.1, PKA-R2B activ -13.3 and Rtt109 Vps75 2.0.
`O=C(CCn1c(=O)c2ccccc2n(Cc2cccc([N+](=O)[O-])c2)c1=O)N1CCc2ccccc2C1` gave PKA-R1A act -7.3, HDAC3 inhib 2.0, PKA-R2B activ -3.6 and Rtt109 Vps75 59.0*.
For O=C(C/C=N/OCc1ccc(Cl)cc1Cl)c1ccccc1 the results were PKA-R1A act -16.0, HDAC3 inhib -2.4, PKA-R2B activ -2.2 and Rtt109 Vps75 64.9*.
Screening CC(C)c1ccc(NC(=O)NC(C)c2ccc3c(c2)OCO3)cc1 (stereo not drawn) returned PKA-R1A act 8.1, HDAC3 inhib 9.3, PKA-R2B activ -5.5 and Rtt109 Vps75 57.9*.
Screening Cc1cc(C)c2c(N)c(S(=O)(=O)c3ccccc3)sc2n1 returned PKA-R1A act -0.2, HDAC3 inhib -2.2, PKA-R2B activ 9.3 and Rtt109 Vps75 0.4.
CCc1ccc(NC(=O)C(=O)c2ccccc2NC(C)=O)cc1 was read as PKA-R1A act 6.7, HDAC3 inhib 6.3, PKA-R2B activ 7.4 and Rtt109 Vps75 15.0.
Screening C=Cc1ccc(CSc2cc(C)nc3nc(C)nn23)cc1 returned PKA-R1A act 0.3, HDAC3 inhib 31.1*, PKA-R2B activ -10.0 and Rtt109 Vps75 -7.1.
Screening CN(C)c1ccc(/C=C/c2ccc3ccccc3[n+]2C)cc1 returned PKA-R1A act 0.6, HDAC3 inhib 16.7, PKA-R2B activ -1.3 and Rtt109 Vps75 28.6.
Screening COc1ccc2[nH]c(=O)c(CN(Cc3nnnn3Cc3ccccc3)CC3CCCO3)cc2c1 (stereo not drawn) returned PKA-R1A act -13.1, HDAC3 inhib -7.8, PKA-R2B activ -10.7 and Rtt109 Vps75 53.0*.
Screening Nn1c(SCC(=O)NC2CCCC2)nnc1C(F)(F)F returned PKA-R1A act 3.0 and PKA-R2B activ -4.7.
Screening COc1cccc(CN(C)C(=O)C(Cc2ccccc2)NC(=O)c2ccccc2)c1OC (stereo not drawn) returned PKA-R1A act 0.7, HDAC3 inhib 0.1, PKA-R2B activ -16.5 and Rtt109 Vps75 3.9.
Screening COc1ccc(CC(NC(C)=O)C(=O)NC2CCN(c3nc(C)cc(C)c3C#N)CC2)cc1OC (stereo not drawn) returned PKA-R1A act -4.6, HDAC3 inhib -5.3, PKA-R2B activ -4.3 and Rtt109 Vps75 -6.5.
COc1cccc(C(=O)NCc2nnc(SCC(=O)Nc3nccs3)n2-c2cccc(C)c2)c1 was read as PKA-R1A act -20.9, HDAC3 inhib -1.0, PKA-R2B activ -6.2 and Rtt109 Vps75 61.4*.

Source: PubChem BioAssay (several laboratories)
